High-throughput results deposited in PubChem BioAssay by National Center for Advancing Translational Sciences (NCATS).
Rows were chosen to be rich in hits. Some 1.2% of all compounds tested hit in one or more screens of this group.
Six1-Eya2 inh = blocks human Six1 binding to Eya2 | Q15475+O00167 | AlphaScreen GST-Six1/His-Eya2 binding, biochemical; stronger effect = lower value | activity change, % (no concentration beside the values) | 0.56% of 360,000 active
Target sequence (O00167 whole entry, looked up): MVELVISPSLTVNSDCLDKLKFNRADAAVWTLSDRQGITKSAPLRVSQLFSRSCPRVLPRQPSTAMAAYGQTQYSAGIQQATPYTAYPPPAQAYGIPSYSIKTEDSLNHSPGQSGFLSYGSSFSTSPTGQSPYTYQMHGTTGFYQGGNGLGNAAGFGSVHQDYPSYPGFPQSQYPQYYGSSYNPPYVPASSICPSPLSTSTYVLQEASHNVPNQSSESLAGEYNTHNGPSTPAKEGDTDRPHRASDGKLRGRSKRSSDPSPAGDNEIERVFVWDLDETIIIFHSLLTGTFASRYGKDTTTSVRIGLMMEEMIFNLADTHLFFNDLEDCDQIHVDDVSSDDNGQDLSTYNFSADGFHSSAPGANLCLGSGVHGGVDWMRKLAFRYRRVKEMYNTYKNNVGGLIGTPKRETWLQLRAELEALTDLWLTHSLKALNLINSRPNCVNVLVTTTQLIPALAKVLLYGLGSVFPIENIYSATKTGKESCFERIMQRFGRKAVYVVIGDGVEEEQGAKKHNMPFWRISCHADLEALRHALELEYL
Target sequence (Q15475 whole entry, looked up): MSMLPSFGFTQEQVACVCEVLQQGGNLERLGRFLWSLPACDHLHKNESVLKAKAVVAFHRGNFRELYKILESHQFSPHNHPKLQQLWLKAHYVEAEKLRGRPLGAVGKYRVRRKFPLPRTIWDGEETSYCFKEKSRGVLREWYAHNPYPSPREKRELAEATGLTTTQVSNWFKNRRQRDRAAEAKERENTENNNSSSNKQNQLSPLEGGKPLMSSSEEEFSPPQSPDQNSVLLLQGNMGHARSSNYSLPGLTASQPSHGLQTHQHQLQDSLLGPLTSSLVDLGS
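GST-Six1 + His-Eya2 (5X stock: 250/500 nM); Tris pH 8.0, 300 mM NaCl, 0.05% BSA, 0.02% Tween 20; GSH donor/Ni acceptor beads; 1 h 37 °C dark; AlphaScreen readout.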
CtBP-E1A inh = inhibitors of CtBP/E1A interaction | 0.49% of 340,000 active | activity change, % (no concentration beside the values) | AlphaScreen GST-E1A/His-CtBP binding, 1536-well; stronger effect = lower value | AID 651724
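AlphaScreen with 125 nM GST-E1A and 125 nM His-CtBP (5X stocks) in Tris pH 8.0, 300 mM NaCl, BSA, Tween 20, TCEP. Compounds preincubated 2 h at 37 deg C, then glutathione donor/nickel acceptor beads added for 1 h at 37 deg C in dark.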
Akt phos inh = blocks phosphorylation of Akt | Neuro2A IGF-stimulated pAkt S473 HTRF, 20 min; stronger effect = lower value | activity change, % for hits at 50 µM | 0.32% of 360,000 active | AID 651550; in the data active = activity change below about -80%; inconclusive = mostly about -51% to -80%
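Single-point screen (50 µM final compound) in Neuro2A cells stimulated 20 min with 6 nM IGF at 37 deg C. After lysis, Ser473-phosphorylated Akt read by HTRF (ex 330 nm, em 615/665 nm) as the 665/615 ratio.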
CCT chaperon mod = cytosolic chaperonin activity modulation; 0.3% of 360,000 active; AID 651819; activity change, % (concentration not given with the values), hits read low; purified chaperonin ATPase assay, HTRF ADP detection, 30 min; in the data active = activity change below about -30%
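Nucleotide hydrolysis assay: TRiC at 20–40 nM final (set by batch activity) with 10 uM ATP, 30 min at 37 °C, in presence of 76 uM compound. Detection by competitive ADP HTRF, 30 min ambient.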
Numbers stand for hits; - = inactive; ? = inconclusive; . = not tested or not shown. Cut-off read from the data, not from the text of the source, unless noted: active = activity change below about -65%; inconclusive = mostly about -30% to -63%; inactive = weaker than that.

SMILES | Six1-Eya2 inh | CtBP-E1A inh | Akt phos inh | CCT chaperon mod
COc1ccc(C2C(C(=O)c3ccco3)=C(O)C(=O)N2CCc2ccccc2)cc1OC (stereo not given) | - | - | - | -
c1ccc(Oc2nc(-c3ccccn3)nc3ccccc23)cc1 | -79 | -94 | - | -
O=C1c2cccc3cccc(c23)C(=O)N1OS(=O)(=O)c1ccc(Br)cc1 | ? | - | - | -
COc1ccc(NC(=O)CN(C)C(=O)CSCc2ccc(C)cc2)cc1 | - | - | - | -
NC(=O)CSc1nnc(Cc2csc(Nc3ccccc3)n2)n1Cc1ccccc1 | - | - | - | -69
CCC1(c2ccccc2)NC(=O)N(CC(=O)Nc2ccc(OC)nc2)C1=O (stereo not given) | - | - | - | -
O=C(CSc1nnc2ccc(-c3ccccn3)nn12)Nc1ccc(F)cc1 | - | - | - | -
COC(=O)N1CCCCC1c1cc(C(=O)NCc2ccc(Cl)c(Cl)c2)no1 (stereo not given) | - | - | - | -
COc1ccc([N+](=O)[O-])cc1NC(=O)Nc1ccc(OC)c(OC)c1 | - | - | - | -
O=C(NN1C(=O)/C(=C/C=C/c2ccco2)SC1=S)c1ccccc1O | -72 | ? | - | -
COc1ccc(OC)c2[nH]c(C(=O)N/N=C/c3ccccc3O)cc12 | -74 | . | - | -
N#C/C(=C\c1cccnc1)C(=O)Nc1ccc(O)cc1F | - | - | - | -
O=C(NCc1ccco1)c1cc(S(=O)(=O)N2CCOCC2)c(Cl)cc1Cl | - | - | - | -67
CNC(=O)c1ccccc1NC(=O)c1ccc(C)c(S(=O)(=O)N2CCCCC2)c1 | - | - | -111.9% | -
Nc1nc(N)c2sc3nc4c(cc3c2n1)CCC4 | -76 | -84 | - | -
Cc1ccc(COC(=O)NCc2cccnc2)cc1 | - | - | - | -
Fc1ccc(Oc2nc(-c3ccccn3)nc3ccccc23)cc1 | - | - | - | -
CCOC(=O)C(C(=O)OCC)N(C#N)c1nc(SC)nc(N(C)C)n1 | - | - | - | -
COc1ccc([N+](=O)[O-])cc1NC(=O)C1(c2ccc(OC)c(OC)c2)CCOCC1 | - | - | - | -93
N#CC(CC(=O)c1ccc(F)cc1)c1ccc2c(c1)OCO2 (stereo not given) | - | - | - | -
CN(CC(=O)Nc1ccccc1)CC(=O)Nc1ccc(F)cc1 | - | - | - | -
C=CCN(CC=C)c1nc2ccccc2nc1C(C#N)C(=O)OC(C)C (stereo not given) | - | - | - | -
Cc1nn(C)c(Cl)c1C(=O)NCC(=O)Nc1ccc(C(C)C)cc1 | - | - | - | -
O=c1oc2ccccc2cc1-c1nc(-c2cccs2)cs1 | - | - | - | -
COc1cccc(CN(C)CCCn2cnc(C(=O)Nc3ccc(C)c(C)c3)n2)c1 | - | - | - | -
SMILES | Six1-Eya2 inh | CtBP-E1A inh | Akt phos inh | CCT chaperon mod
Nc1ccccc1N1CCN(C(=O)c2ccccc2)CC1 | - | - | -103% | -
CC(C)C(=O)NC(c1ccco1)c1ccc2cccnc2c1O (stereo not given) | -93 | -91 | - | -
CC1C(=O)NN=C1C(=O)N/N=C\c1ccc(O)cc1O (stereo not given) | -92 | - | - | -
CN=C(NC#N)SCC(=O)c1ccc(Cl)cc1Cl | - | - | - | -38.0
Cc1nnc(N/N=C/c2ccc(Br)cc2)n1N | - | ? | - | -
COc1ccccc1C(NC(C)=O)c1cc(Cl)c2cccnc2c1O (stereo not given) | ? | ? | - | -
COc1ccc(/C=N/NC(=O)c2[nH]c3ccc(Br)cc3c2-c2ccccc2)c(C(=O)O)c1OC | ? | ? | - | -
C=CC1=C(C(=O)O)N2C(=O)[C@@H](NC(=O)/C(=N\O)c3csc(N)n3)[C@H]2SC1 (stereo in doubt) | -90 | -85 | - | -
CCOC(=O)N1CCN(Cc2ccccn2)CC1 | - | - | -104.7% | -
N=C1/C(=C/c2coc3ccccc3c2=O)C(=O)N=C2SC(c3ccco3)=NN12 | - | ? | - | -
C=CCOC(=O)CCCC(=O)NC1CCCCC1 | - | - | -128% | -
NC(=S)N/N=C/c1ccc(C(F)(F)F)cc1 | - | - | - | -
O=C(O)COc1c(F)c(F)c(C(F)(F)F)c(F)c1F | - | - | - | -
CCCCN1C[C@H](C)[C@@H](CC(=O)NC)C1=O | - | - | - | -
O=C(Oc1ccc(C(=S)N2CCOCC2)cc1)c1ccc([N+](=O)[O-])cc1 | -83 | . | - | -
c1cncc(-c2nnc3n2N=C(c2cccs2)CS3)c1 | ? | ? | -113.9% | -
O=C(N/N=C/C(Cl)=C/c1ccccc1)c1cnccn1 | ? | -92.3 | - | -
Cc1ccnc(NC(=O)Cn2c(=O)oc3ccccc32)c1 | - | - | - | -
Cc1ccc(C(=O)NCCc2ccc(F)cc2)s1 | - | - | - | -
CC1CCN(C2=C(NS(=O)(=O)c3ccccc3)C(=O)c3ccccc3C2=O)CC1 | -72.3 | -84.7 | - | -
c1ccc(CC2CCN(c3nc4ccccc4n4nnnc34)CC2)cc1 | - | - | - | -32
Cc1c(C#N)c(O)[nH]c(=O)c1N=Nc1ccc(Br)cc1C(=O)O | -70.9 | -88.6 | - | -
COCCCn1c(Cc2csc(Nc3ccccc3)n2)nnc1SCC(N)=O | - | - | - | -
Cc1nnc(NC(=O)CSc2ccccc2N)s1 | - | . | - | -
COc1cc2[nH]c(=S)n(C3CCCC3)c(=O)c2cc1OC | - | - | - | -
SMILES | Six1-Eya2 inh | CtBP-E1A inh | Akt phos inh | CCT chaperon mod
O=C(N/N=C/C(Cl)=C\c1ccccc1)c1cnccn1 | ? | -85.2 | - | -
CCCN1/C(=C2/SC(=S)N(CC)C2=O)C=Cc2ccccc21 | -80 | -70 | - | -
CCN(CC)C(=O)Cn1cc(C(=O)C(=O)N(C)C2CCN(C)CC2)c2ccccc21 | - | - | - | -89.6
O=C(COC(=O)c1ccc(F)cc1Cl)NC1CC1 | - | - | - | -50
Oc1ccc2ccccc2c1N=Nc1ccc(F)cc1 | ? | - | - | -
O=C(CSc1nnc2ccc(-c3ccccn3)nn12)Nc1cccc(F)c1 | - | - | - | -45
N=C1/C(=C\c2coc3ccc(O)cc3c2=O)C(=O)N=C2SC=CN12 | -80 | -90 | - | -
CCN(CC)CCn1c2c(c(SCC(=O)NCc3ccccc3)nc1=O)CCC2 | - | - | - | -
CCc1nc2ccc(C(=O)Nc3cccc(OCC(=O)N(C)C)c3)cn2c1N(C)C(=O)c1ccncc1 | - | - | - | -
CC(=O)c1ccc(NC(=O)CN2CCN(CC(=O)Nc3ccc(C(C)=O)cc3)CC2)cc1 | - | - | - | -
